Assay [1] is described as follows: NCI Yeast Anticancer Drug Screen. Data for the rad50 strain (AID 155).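 Note: 0% = growth of vehicle-only cultures of the same strain.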 Particulars: S. cerevisiae rad50 strain growth inhibition, active compounds read high. Put shortly: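 Growth of the mutant yeast was measured after compound exposure and referenced to vehicle-treated cultures.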
A short description of assay [2]: NCI Yeast Anticancer Drug Screen. Data for the mec2-1 strain (AID 157). Conditions: S. cerevisiae mec2-1 strain, active compounds read high. A digest of the protocol: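 Readout is yeast growth inhibition, normalised to vehicle-treated controls, in the mec2-1 strain exposed to compound.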
Assay [3] can be described thus: NCI Yeast Anticancer Drug Screen. Data for the sgs1 mgt1 strain (AID 161).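 Note: 0% = growth of cultures given vehicle only.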 Conditions: S. cerevisiae sgs1 mgt1 strain, active compounds read high. Put shortly:
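This yeast growth screen uses a strain with defined DNA-repair lesions; compound-treated growth is compared with vehicle-treated growth.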

The nature of assay [4]: NCI Yeast Anticancer Drug Screen. Data for the cln2 rad14 strain (AID 165).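 Note: 0% = growth equal to vehicle treated cultures.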 Conditions: S. cerevisiae cln2 rad14 strain, active compounds read high. Put shortly:
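Relative to vehicle controls, growth inhibition of compound-treated cln2 rad14 yeast was recorded.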

A short description of assay [5]: NCI Yeast Anticancer Drug Screen. Data for the bub3 strain (AID 167). Particulars: S. cerevisiae bub3 mutant strain, active compounds read high. A digest of the protocol: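 Whole-cell yeast assay. The mutant strain was incubated with compounds, and growth inhibition was determined by comparison with vehicle-treated cells.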
Assay [6] can be described thus: NCI Yeast Anticancer Drug Screen. Data for the mlh1 rad18 strain (AID 175). Particulars: S. cerevisiae mlh1 rad18 strain growth inhibition, active compounds read high. Put shortly:
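Test agents were incubated with a yeast strain of defined genotype (DNA damage repair defect). Inhibition of growth was derived by comparison with vehicle-exposed cultures.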

Where [7] appears, read: at 5.0 µM (retest, dose inferred, filed as 0.5).
[8] abbreviates: at 50.0 µM (retest, dose inferred, filed as 5.0).

About 79,000 compounds went through this panel and 15% of them were active in at least one assay; those are over-represented in the sample as a whole. Values without a mark were called inactive. Calls of active or inactive are those of the source. Cut-off read from the data, not from the text of the source: active = growth inhibition above about 70%; inactive = the rest.

Turning to `CCCCCCCC(=O)/C=C/c1ccc(C)cc1`, the growth inhibition in assay [1] (setting [7]) is -161%; in assay [1] (setting [8]), -136%; in assay [1] (at 50.0 µM), 56.8%; in assay [2] (setting [7]), -54%; in assay [2] (setting [8]), -50%; in assay [2] (at 50.0 µM) it was 44.1%. Further, the growth inhibition was -69% in assay [3] (setting [7]); -65% in assay [3] (setting [8]); 67.6% in assay [3] (at 50.0 µM); -62% in assay [4] (setting [7]); -86% in assay [4] (setting [8]); 30.2% in assay [4] (at 50.0 µM). For the same compound, the growth inhibition was -61% in assay [5] (setting [7]); -47% in assay [5] (setting [8]); 65.8% in assay [5] (at 50.0 µM); -128% in assay [6] (setting [7]); -119% in assay [6] (setting [8]); 45% in assay [6] (at 50.0 µM).
With `O=C(O)Cc1ccc2c3c(cccc13)CC2`, the growth inhibition in assay [1] (setting [7]) is 44%; in assay [1] (setting [8]) it was 90% (active); in assay [1] (at 50.0 µM), 88.1% (active); in assay [2] (setting [7]), 12%; in assay [2] (setting [8]) it was 94% (active); in assay [2] (at 50.0 µM) it was 91.8% (active). For the same compound, the growth inhibition in assay [3] (setting [7]) is 20%; in assay [3] (setting [8]) it was 78% (active); in assay [3] (at 50.0 µM) it was 91.2% (active); in assay [4] (setting [7]) it was 23%; in assay [4] (setting [8]), 77% (active); in assay [4] (at 50.0 µM) it was 90.2% (active). The growth inhibition was 16% in assay [5] (setting [7]); 86% (active) in assay [5] (setting [8]); 92.2% (active) in assay [5] (at 50.0 µM); 27% in assay [6] (setting [7]); 91% (active) in assay [6] (setting [8]); 92.8% (active) in assay [6] (at 50.0 µM).
Consider `C1=c2ccccc2=C2C(=C(c3ccccc3)C(c3ccccc3)=NN2c2ccccc2)S1`, for which the growth inhibition in assay [1] (setting [7]) was -25%; in assay [1] (setting [8]), -9%; in assay [1] (at 50.0 µM), -14.2%; in assay [2] (setting [7]), 0%; in assay [2] (setting [8]), -17%; in assay [2] (at 50.0 µM) it was -18.6%. In addition, the growth inhibition in assay [3] (setting [7]) was -13%; in assay [3] (setting [8]), -22%; in assay [3] (at 50.0 µM) it was -18.8%; in assay [4] (setting [7]), -22%; in assay [4] (setting [8]), -13%; in assay [4] (at 50.0 µM) it was 5.9%. In addition, the growth inhibition is -4% in assay [5] (setting [7]); 2% in assay [5] (setting [8]); -5.35% in assay [5] (at 50.0 µM); -1% in assay [6] (setting [7]); -32% in assay [6] (setting [8]); -2.55% in assay [6] (at 50.0 µM).
Consider `[Cu+2].[NH-]c1ccccc1O.[NH-]c1ccccc1[OH2+]`, for which the growth inhibition in assay [1] (setting [7]) was 7%; in assay [1] (setting [8]), 69%; in assay [1] (at 50.0 µM) it was 50.6%; in assay [2] (setting [7]) it was 20%; in assay [2] (setting [8]) it was 80% (active); in assay [2] (at 50.0 µM), 46.6%. The growth inhibition was 15% in assay [3] (setting [7]); 67% in assay [3] (setting [8]); 60.4% in assay [3] (at 50.0 µM); 11% in assay [4] (setting [7]); 59% in assay [4] (setting [8]); 35.8% in assay [4] (at 50.0 µM). Further, the growth inhibition is 45% in assay [5] (setting [7]); 67% in assay [5] (setting [8]); 75.8% (active) in assay [5] (at 50.0 µM); 28% in assay [6] (setting [7]); 82% (active) in assay [6] (setting [8]); 75.6% (active) in assay [6] (at 50.0 µM).
With `CCOC(=O)C1SC(=S)N(C)C1=O` (configuration not stated), the growth inhibition in assay [1] (setting [7]) is 3%; in assay [1] (setting [8]) it was 99% (active); in assay [1] (at 50.0 µM), 99.2% (active); in assay [2] (setting [7]), -2%; in assay [2] (setting [8]), 99% (active); in assay [2] (at 50.0 µM), 99.5% (active). Moreover, the growth inhibition in assay [3] (setting [7]) was 8%; in assay [3] (setting [8]), 99% (active); in assay [3] (at 50.0 µM), 99% (active); in assay [4] (setting [7]), -7%; in assay [4] (setting [8]), 99% (active); in assay [4] (at 50.0 µM) it was 99.1% (active). For the same compound, the growth inhibition was -3% in assay [5] (setting [7]); 98% (active) in assay [5] (setting [8]); 99.4% (active) in assay [5] (at 50.0 µM); 19% in assay [6] (setting [7]); 98% (active) in assay [6] (setting [8]); 99.4% (active) in assay [6] (at 50.0 µM).
For the compound `CCCCCCCCCCCCSCCCN`, the growth inhibition in assay [1] (setting [7]) was -6%; in assay [1] (setting [8]), 99% (active); in assay [1] (at 50.0 µM) it was 99.2% (active); in assay [2] (setting [7]), -3%; in assay [2] (setting [8]), 99% (active); in assay [2] (at 50.0 µM), 99.5% (active). The growth inhibition in assay [3] (setting [7]) is -1%; in assay [3] (setting [8]), 99% (active); in assay [3] (at 50.0 µM) it was 99.2% (active); in assay [4] (setting [7]), -9%; in assay [4] (setting [8]), 99% (active); in assay [4] (at 50.0 µM), 99.5% (active). Further, the growth inhibition in assay [5] (setting [7]) was -5%; in assay [5] (setting [8]), 99% (active); in assay [5] (at 50.0 µM), 99.5% (active); in assay [6] (setting [7]) it was -9%; in assay [6] (setting [8]), 99% (active); in assay [6] (at 50.0 µM), 99.5% (active).
For `O=[N+]([O-])c1ccc2c(c1)CCc1ccccc1-2`, the growth inhibition in assay [1] (setting [7]) was 10%; in assay [1] (setting [8]), 77% (active); in assay [1] (at 50.0 µM), 52.6%; in assay [2] (setting [7]) it was -18%; in assay [2] (setting [8]), 37%; in assay [2] (at 50.0 µM), -2.75%. Moreover, the growth inhibition in assay [3] (setting [7]) is 12%; in assay [3] (setting [8]), 75% (active); in assay [3] (at 50.0 µM), 76.6% (active); in assay [4] (setting [7]), -1%; in assay [4] (setting [8]), 33%; in assay [4] (at 50.0 µM), 9.4%. Also, the growth inhibition in assay [5] (setting [7]) is -15%; in assay [5] (setting [8]) it was 78% (active); in assay [5] (at 50.0 µM), 20.4%; in assay [6] (setting [7]), 16%; in assay [6] (setting [8]), 89% (active); in assay [6] (at 50.0 µM), 68.7%.
On to `[N-]=[N+]=Nc1ccc(SN2C(=O)c3ccccc3C2=O)cc1`, for which the growth inhibition in assay [1] (setting [7]) is 29%; in assay [1] (setting [8]), 98% (active); in assay [1] (at 50.0 µM) it was 90.7% (active); in assay [2] (setting [7]) it was 23%; in assay [2] (setting [8]), 95% (active); in assay [2] (at 50.0 µM) it was 88.4% (active). Further, the growth inhibition in assay [3] (setting [7]) is 6%; in assay [3] (setting [8]) it was 98% (active); in assay [3] (at 50.0 µM), 92.5% (active); in assay [4] (setting [7]) it was 3%; in assay [4] (setting [8]) it was 67%; in assay [4] (at 50.0 µM), 63.1%. In addition, the growth inhibition is 1% in assay [5] (setting [7]); 44% in assay [5] (setting [8]); 95.4% (active) in assay [5] (at 50.0 µM); 10% in assay [6] (setting [7]); 95% (active) in assay [6] (setting [8]); 73.3% (active) in assay [6] (at 50.0 µM).
For the compound `Cc1cccc2c(CC(=O)O)c[nH]c12`, the growth inhibition in assay [1] (setting [7]) was 60%; in assay [1] (setting [8]) it was 98% (active); in assay [1] (at 50.0 µM) it was 99.2% (active); in assay [2] (setting [7]) it was 76% (active); in assay [2] (setting [8]), 99% (active); in assay [2] (at 50.0 µM), 99.5% (active). Besides, the growth inhibition in assay [3] (setting [7]) was 67%; in assay [3] (setting [8]), 99% (active); in assay [3] (at 50.0 µM), 99.6% (active); in assay [4] (setting [7]), 73% (active); in assay [4] (setting [8]) it was 99% (active); in assay [4] (at 50.0 µM) it was 99.2% (active). The growth inhibition is 93% (active) in assay [5] (setting [7]); 97% (active) in assay [5] (setting [8]); 99.4% (active) in assay [5] (at 50.0 µM); 92% (active) in assay [6] (setting [7]); 98% (active) in assay [6] (setting [8]); 99.3% (active) in assay [6] (at 50.0 µM).

These data come from PubChem BioAssay (NCI).
